From PubChem BioAssay
tim10-1 inh: inhibits growth of tim10-1 mutant yeast; inhibition, % at 20 µM; 330,000 tested, 2.2% active; S. cerevisiae tim10-1 ts strain growth, BacTiter-Glo, 24 h;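 active means inhibition of at least 40%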;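 further: mutant grown at 25 °C; 0% = DMSO wells with yeast and 100% = wells holding no yeast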
tim23-1 inh: tim23-1 yeast growth inhibition; S. cerevisiae tim23-1 growth, BacTiter-Glo luminescence, 24 h; inhibition, % at 20 µM; 330,000 tested, 1.3% active; AID 463212;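 active means growth inhibition of the mutant yeast at or above 50%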;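 further: temperature-sensitive mutant grown at 25 °C; plate controls were DMSO-treated mutant yeast for no effect and medium wells lacking yeast for full effect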
PfHsp90 yeast 2: reduces growth (ATP signal) of yeast expressing P. falciparum Hsp90 | S. cerevisiae expressing PfHsp90, BacTiter-Glo ATP, 48 h; yeast lacking PDR1 and PDR3 efflux regulators | inhibition, % at 9.4 µM | 310,000 tested, 0.32% active | AID 504621;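 active means every replicate shows inhibition above about 80%, whatever the replicate mean, limit read from the data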;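 further: 0% = DMSO neutral controls and 100% = 20 µM radicicol positive controls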
V-ATPase pH: regulators of yeast V-ATPase proton transport; S. cerevisiae, pHLuorin cytosolic pH fluorescence; response, % at 10 µM; 350,000 tested, 0.37% active; AID 504577; in the data active means response mostly above about 7.3%, no sharp cut-off; inactive means mostly below about 5.4%; further: actives read high
SKKanGAS inh: blocks kanamycin growth of S. pyogenes SKKanGAS strain. BacTiter-Glo, 6 h. inhibition, % at 7.5 µM. 300,000 tested, 1.3% active. AID 1662;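 active means mean replicate score, as percent of positive control median, at least 50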;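 further: strain carries kanamycin resistance gene driven by streptokinase promoter and grows in 40 µg/ml kanamycin; loss of luminescence reflects streptokinase promoter inhibition or plain growth inhibition; 0% = median of DMSO wells and 100% = positive control at its reference dose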
TIM10 inh: TIM10 yeast growth inhibition. S. cerevisiae TIM10 strain growth, BacTiter-Glo luminescence, 24 h. inhibition, % at 10 µM. 330,000 tested, 1.4% active;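 active means inhibition of 40% or more at the single tested concentration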;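 further: wild-type TIM10 isogenic control strain grown at permissive 25 °C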
* = called active by the depositor; nt = not tested or not shown. Sampled rows, rich in hits. Any-hit rate of the full collection: about 4.6%.

SMILES	tim10-1 inh	tim23-1 inh	PfHsp90 yeast 2	V-ATPase pH	SKKanGAS inh	TIM10 inh
CC(=O)/C=C1/C(=O)Nc2ccccc21	3	27	14	5	4	23
S=c1[nH]cnc2scc(-c3ccc(Cl)cc3)c12	7	-9	nt	0	76*	-24
Cc1nc(N)nc(N)c1CCCc1ccc(Cl)c(Cl)c1	13	19	-7	-3	109*	23
Cc1ccc(NS(=O)(=O)c2ccc(NC(=O)c3ccccc3C(=O)O)cc2)c(C)c1	18	23	-8	-1	-7	6
Cc1ccc2c(c1)C1(C(=O)N2)N2CCCC2C(C(=O)c2ccc3ccccc3c2)C12C(=O)Nc1ccccc12 (stereo not drawn)	nt	nt	19	-4	nt	nt
CCOC(=O)c1c(C)oc2c1c(C(c1cccnc1)N1CCOCC1)c(O)c1ccccc12 (stereo not drawn)	18	35	91*	0	4	25
O=C1NC[C@H](c2ccccc2)N(CCc2cccc(F)c2)C1=O	1	11	-25	-4	3	-5
COc1ccccc1NS(=O)(=O)c1cc(C(=O)N2CC(C)CC(C)C2)ccc1C (stereo not drawn)	-79	-107	102*	1	-11	-42
O=C1/C(=C/c2ccc(N3CCOCC3)o2)SC(=Nc2ccccc2)N1CCc1c[nH]c2ccccc12	5	28	142*	4	25	12
COC(=O)c1cc(S(=O)(=O)N2CCCC2=O)c(Cl)cc1Cl	-12	-10	-14	-1	-2	-5
COc1ccc(OC)c2c1sc(=NC(=O)C(C)(C)C)n2C	31	19	3	-2	5	15
S=c1sc2ccccc2n1CCc1ccncc1	-4	-9	13	3	-2	-8
CC(=NNC(=S)N1CCN(C2CCCCCC2)CC1)c1ccccn1	nt	nt	103*	0	nt	nt
CCCN1CCN(C(=O)c2ccc3[nH]c(C)c(C)c3c2)CC1	nt	nt	nt	-3	nt	nt
O=C(CC1C(=O)N(c2ccccc2)C(=S)N1c1ccccc1)c1ccc(Br)cc1 (stereo not drawn)	33	24	19	3	7	35
C/C(=N\OC(=O)c1ccc(Cl)c(Cl)c1)c1sc(C)nc1C	21	17	31	-3	-9	13
Cc1ccc(OCCCOc2cccc3cccnc23)cc1C	40	49	42	-5	37	35
C=CCNC(=O)O/N=C/c1csc([N+](=O)[O-])c1	23	35	6	-3	-6	23
Cc1cccc(-n2c(C)cc(/C=C3\NC(=O)NC3=O)c2C)c1	-9	20	2	0	5	-20
CCN(CC)c1ccc(C(=O)OCc2cc(=O)oc3cc(O)ccc23)cc1	10	1	-2	-3	51*	-6
O=C(NC(=S)Nn1cnc2c(cnn2-c2ccccc2)c1=O)c1ccc(Oc2ccccc2)cc1	2	-6	2	0	89*	4
Cc1nc(N2CCC(C)CC2)c2c(C)c(C(=O)Nc3ccc(C(F)(F)F)cc3)sc2n1	30	27	3	-4	75*	-3
O=C1CC(N2CCN(c3ccc(O)cc3)CC2)C(=O)N1c1ccc2c(c1)OCO2 (stereo not drawn)	2	3	4	2	4	8
O=C(Nc1sc2c(c1C(=O)O)CCCCC2)c1ccccc1F	29	28	-41	3	-8	17
O=C(O)c1cc(-c2ccc(-c3c(-c4ccc5c(c4)OCO5)noc3-c3ccsc3)cc2)nc2ccccc12	nt	nt	-6	3	94*	nt
SMILES	tim10-1 inh	tim23-1 inh	PfHsp90 yeast 2	V-ATPase pH	SKKanGAS inh	TIM10 inh
Cc1cc(S(=O)(=O)ON2C(=O)c3ccccc3C2=O)ccc1F	nt	nt	-13	11*	1	nt
O=C1/C(=C\c2cc([N+](=O)[O-])ccc2O)SC(=S)N1Cc1ccc(Cl)cc1	nt	nt	12	1	96*	nt
Cc1cnc(C(=O)Nc2nnc(SCc3c(Cl)cccc3Cl)s2)cn1	34	32	-54	4	102*	25
CCOC(=O)N1C(=O)NC(=O)C1c1ccc(OC)cc1 (stereo not drawn)	nt	nt	-6	-2	nt	nt
CCOC(=O)Cc1csc(NC(=O)CCCCCN2C(=O)c3ccccc3C2=O)n1	-5	13	-8	0	2	5
COc1cc([N+](=O)[O-])cc(/C=N/NC(=O)C(C)Nc2cccc(C)c2)c1O (stereo not drawn)	20	4	-5	0	59*	3
CCOC(=O)CNC(=O)C1(NC(=O)CNC(=O)OCc2ccccc2)CCCC1	nt	nt	6	-9	nt	nt
C(=C\c1nc2ccccc2[nH]1)/c1ccccc1	30	43	78*	7	22	31
Cc1ccc(/C=C/C2=Cc3c(sc(NC(=O)CSc4n[nH]c(N)n4)c3C#N)C(C)(C)C2)o1	5	-43	nt	nt	55*	-36
CC(OC(=O)Cc1n[nH]c(=O)c2ccccc12)C(=O)Nc1ccc(Cl)cn1 (stereo not drawn)	10	32	11	3	68*	-6
COc1ccc(NC(=S)NCc2ccccc2Cl)c(OC)c1	2	33	-11	21*	7	7
CC(C)C(=O)N1CCC2(CC1)Oc1ccc(F)cc1C(=O)C21CC(c2cccnc2)=NO1 (stereo not drawn)	3	-9	nt	nt	4	-12
O=C(NCCc1ccc(Cl)cc1)c1cc(-c2ccccn2)nc2ccccc12	35	44	14	6	1	30
CCn1cc(C(=O)NC(=S)Nc2ccccc2Br)cn1	18	50	1	2	51*	21
O=C(CCCSc1ccccc1)Nc1nc(-c2ccccn2)cs1	25	11	-15	4	105*	18
O=C(Nc1ccc(Cl)c(Cl)c1)Nc1nccs1	16	12	-159	-1	55*	28
C/C(=N\NC(=O)c1cc2ccccc2cc1O)c1ccc2c(c1)OCO2	-9	-1	5	2	81*	12
CC(C)(C)CC(=O)Nc1nnc(C(F)(F)F)s1	6	5	2	6	6	-8
C/C(=N/NS(=O)(=O)c1ccc(Cl)cc1)c1cccc(NC(=O)c2ccc(Cl)cc2Cl)c1	15	13	-4	0	64*	13
COc1ccc(-n2nc(C(=O)c3cccs3)cc(-c3nc4ccccc4[nH]3)c2=N)cc1	24	-1	nt	-1	58*	12
